From PubChem BioAssay (NCI)
Values joined by “and” are separate entries in the source; they are usually repeats but may differ in a detail not shown here. Equal entries are not always repeated. Compounds without any hit were thinned out: in the full panel of roughly 83,000, 20% have a hit.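 Cells were grown in 96-well plates and exposed to the test compound at a single concentration for 48 hours; results are reported as percent growth, with values below 10 considered active.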 Active and inactive are the calls of the source.

What was measured:
Experiment in all cases: NCI-60 one-dose screen, 48 h (100 = growth as untreated, 0 = no growth, -100 = all killed)
Conditions in all cases: 10 µM unless noted
[1] = test system: NCI-H23 lung
[2] = test system: NCI-H226 lung
[3] = test system: NCI-H322M lung
[4] = test system: HOP-62 NSCLC
[5] = test system: NCI-H460 lung
[6] = test system: HOP-92 NSCLC
[7] = test system: NCI-H522 lung
[8] = test system: A549/ATCC NSCLC
[9] = test system: 786-0 renal
[10] = test system: DU-145 prostate
[11] = test system: K-562 leukemia
[12] = test system: MALME-3M melanoma
[13] = test system: MDA-MB-231 breast
[14] = test system: RXF 393 renal
[15] = test system: SF-268 CNS
[16] = test system: SF-295 CNS
[17] = test system: SF-539 CNS
[18] = test system: UACC-257 melanoma
[19] = test system: M14 melanoma
[20] = test system: COLO 205 colon

Measured: growth

Cc1ccc(P(=O)(O)O)cc1
inactive: [1] 108% | [2] 99.2% | [3] 111% | [4] 120% | [5] 108% | [6] 120% | [7] 101% | [8] 102% | [9] 103% | [10] 116% | [11] 98.9% | [12] 96% | [13] 98.6% | [14] 98.8% | [15] 109% | [16] 100% | [17] 94.2% | [18] 103% | [19] 104%

c1ccc(CCN2CCCCC2)nc1
inactive: [1] 103% | [2] 101% | [3] 106% | [4] 95.6% | [5] 114% | [6] 91.7% | [7] 101% | [8] 95.7% | [9] 101% | [20] 106% | [11] 97.6% | [12] 141% | [13] 97.8% | [14] 114% | [15] 103% | [16] 98% | [17] 102% | [18] 108% | [19] 99.5%

Cn1cc(-c2csc(-c3cn(CCCCN4CCOCC4)c4ccc(F)cc34)n2)c2cccnc21
inactive: [1] 80.3% | [2] 60.2% | [3] 84.3% | [4] 85.6% | [5] 93.5% | [6] 52.8% | [7] 57.2% | [8] 75.1% | [9] 63.2% | [10] 100% | [13] 35.2% | [14] 16.3% | [15] 63% | [16] 50.8% | [17] 69.7%
active: [11] -49.7% | [12] -60.3% | [18] -45.1% | [19] -53.9%

C[C@]12CC[C@@H](OC(=O)N(CCCl)N=O)C[C@@H]1CC[C@@H]1[C@@H]2CC[C@]2(C)C(=O)CC[C@@H]12
inactive: [1] 74.7% | [2] 88% | [3] 57.5% | [4] 38.6% | [7] 51.1% | [8] 10.3% | [9] 28.4% | [11] 23.2% | [12] 108% | [13] 81.9% | [14] 78% | [15] 30.6% | [18] 76.2% | [19] 72.5%
active: [5] -67.5% | [6] -10.2% | [10] -0.658% | [16] -15.7% | [17] 1.49%

CCC1(CCSC#N)C(=O)NC(=O)NC1=O
inactive: [1] 91.5% | [2] 104% | [3] 97.9% | [4] 94.9% | [5] 107% | [6] 85.8% | [7] 109% | [8] 106% | [9] 93.5% | [10] 106% | [11] 86.5% | [12] 86.2% | [13] 106% | [14] 117% | [15] 97.2% | [16] 100% | [17] 94.9% | [18] 98.9% | [19] 94.6%

CN1C2CCC1[C@@H](COC(=O)c1ccccc1)[C@@H](O)C2 (stereo partly drawn)
inactive: [1] 108% | [2] 99.6% | [3] 119% | [4] 99.7% | [5] 113% | [6] 69.9% | [7] 64.9% | [8] 99.2% | [9] 108% | [20] 129% | [10] 112% | [11] 81.3% | [12] 129% | [13] 103% | [15] 108% | [16] 112% | [17] 103% | [18] 97.1% | [19] 100%

CC[C@H](C)[C@H](NC(=O)[C@H]1CCCCN1C)C(=O)N(C)[C@H](C(=O)NC12CC(C(=O)N[C@@H](Cc3ccccc3)C[C@H](C)C(=O)OC)(C1)C2)C(C)C
inactive: [1] 97.7% | [2] 98.8% | [3] 91.9% | [4] 92.8% | [5] 101% | [6] 98.4% | [7] 74.2% | [8] 92% | [9] 103% | [10] 105% | [11] 98.2% | [12] 106% | [13] 110% | [14] 108% | [15] 90.2% | [16] 102% | [17] 100% | [18] 102% | [19] 101%

O=c1[nH]c(=O)n(Cl)c(=O)n1Cl
inactive: [1] 99.2% | [2] 98.4% and 104% | [3] 108% and 119% | [4] 109% and 98.3% | [5] 116% and 109% | [6] 101% and 91.2% | [7] 101% and 100% | [8] 105% and 112% | [9] 115% and 99.5% | [10] 142% | [11] 109% | [12] 106% and 110% | [13] 99.1% and 113% | [14] 114% and 120% | [15] 108% and 136% | [16] 101% and 114% | [17] 106% and 92.5% | [18] 99.5% and 117% | [19] 103% and 98.4%

COc1ccc(N)cc1OC
inactive: [1] 105% | [2] 107% | [3] 114% | [4] 104% | [5] 119% | [6] 91.2% | [7] 103% | [8] 105% | [9] 102% | [20] 109% | [11] 129% | [12] 129% | [13] 87.1% | [14] 125% | [15] 106% | [16] 93.9% | [17] 110% | [18] 107% | [19] 109%

C[C@]12CCc3sc(Nc4ccc(OC(F)(F)F)cc4)nc3C1=CC[C@@H]1[C@@H]2CC[C@]2(C)C(=O)CC[C@@H]12
inactive: [1] 75.5% | [2] 74.9% | [3] 77.3% | [4] 80% | [5] 53.3% | [6] 75% | [7] 89.1% | [9] 30.5% | [20] 67.9% | [10] 66.1% | [12] 76.8% | [13] 73.5% | [15] 68.6% | [18] 84% | [19] 83.9%
active: [11] 8.2% | [14] -32.2% | [16] -2.71% | [17] -5.4%

CSc1cc(/C=C(\C)[C@@H]2C[C@@H]3O[C@]3(C)CCC[C@H](C)[C@H](O)[C@@H](C)C(=O)C(C)(C)[C@@H](O)CC(=O)O2)n(CCNC(=O)OC(C)(C)C)n1
inactive: [1] 61.4% | [2] 82.7% | [3] 77.2% | [4] 68.7% | [5] 29.6% | [7] 63.1% | [8] 55.2% | [9] 66.6% | [20] 30.5% | [10] 58% | [11] 36.4% | [12] 78.7% | [13] 63.8% | [14] 63.6% | [15] 70.6% | [16] 73.5% | [17] 54% | [18] 91.9% | [19] 56.7%

O=C(O)C1C(C(=O)O)C2(Cl)C(Cl)=C(Cl)C1(Cl)C2(Cl)Cl (stereo not drawn)
inactive: [1] 96.8% and 100% | [2] 98.5% and 114% | [3] 106% and 117% | [4] 99.6% and 111% | [5] 101% and 111% | [6] 94.3% and 94.8% | [7] 97.2% and 123% | [9] 111% and 99.2% | [20] 101% and 119% | [10] 107% and 120% | [11] 113% and 115% | [12] 104% and 102% | [13] 111% and 102% | [14] 103% and 130% | [15] 105% and 106% | [16] 101% and 113% | [17] 88.5% | [18] 102% and 104% | [19] 102% and 109%

CC1(C)C=Cc2c(ccc3c2[N+]([O-])=C2C3=C[C@@]34NC(=O)[C@]5(CCCN5C3=O)C[C@@H]4C2(C)C)O1
inactive: [1] 63.2% | [2] 84.5% | [3] 67.5% | [4] 54.5% | [5] 26.9% | [7] 25.6% | [8] 54.7% | [9] 42.1% | [20] 35.2% | [10] 43.3% | [12] 82.9% | [13] 48.5% | [14] 32.8% | [15] 53.7% | [16] 52.2% | [17] 51.2% | [18] 68.9% | [19] 61.6%
active: [11] 9.2%

c1ccc2c(c1)O[As](O[As]1Oc3ccccc3O1)O2
active: [6] -12.2% | [11] 5.83% | [12] -7.18% | [17] -32.9%
inactive: [1] 43.8% | [2] 65.2% | [3] 58.5% | [4] 50.6% | [5] 54.8% | [9] 25.3% | [20] 50.3% | [10] 60.6% | [13] 62% | [14] 42.4% | [15] 19.2% | [16] 99.3% | [19] 52.2%

CC1(C)S[C@H]2CC[C@H]3OC(=O)[C@@H]1N23
inactive: [1] 94.7% | [2] 98.1% | [3] 98.7% | [4] 104% | [5] 110% | [6] 77.9% | [7] 88.9% | [9] 106% | [20] 137% | [10] 116% | [11] 111% | [12] 101% | [13] 121% | [14] 103% | [15] 113% | [16] 88% | [17] 104% | [18] 116% | [19] 106%
